Data taken from PubChem BioAssay (NCI).
About 83,000 compounds went through this panel and 20% of them were active in at least one assay; those are over-represented in the sample as a whole.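 How to read the values: 0–100, growth inhibition (40 = 60% inhibited); 0, no net growth; -100 to 0, cell death (-40 = 40% of starting cells died; -100 = all dead).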 Activity calls are given as the source filed them. The calls were made as follows: active = growth percent below 10; inactive = the rest.

Each molecule was assayed on MCF7 breast (assay: NCI-60 one-dose screen, 48 h (100 = growth as untreated, 0 = no growth, -100 = all killed)). Conditions: 10 µM unless noted.

Row | Structure (SMILES) | growth
1 | CCOc1ccc(-n2nc(C(=O)NCc3ccccc3OC)nc2-c2cc(OC)c(OC)c(OC)c2)cc1 | 22.1% (inactive)
2 | O=C(CCCCCCN1CC(=O)N2[C@H](c3ccc(Br)cc3)c3[nH]c4ccccc4c3C[C@@H]2C1=O)NO | 28.4% (inactive)
3 | CCN1C(=O)N(CC)C2Nn3c(s/c(=C\c4ccccc4Br)c3=O)=NC21 (stereo unspecified) | 16.7% (inactive)
4 | COC(=O)c1nc(-c2ccccc2)oc1S(=O)(=O)NCC(c1ccc(Cl)cc1)N1CCOCC1 (stereo unspecified) | 31.7% (inactive)
5 | CC1=C(C(=O)Nc2nc(-c3ccc(Cl)cc3)cs2)[C@H](c2ccc(O)cc2)NC(=O)N1 | 101% (inactive)
6 | COc1ccc(C(=O)c2cc3c(N)c(C(=O)Nc4ccccc4)sc3nc2C)cc1 | 20.7% (inactive)
7 | C#CC#CC#CC#CC#CC#CC#CC#CC[C@@H]1OC[C@@H](COC(=O)O[C@@H](C(=O)O[C@H]2C[C@@]3(O)[C@@H](OC(=O)c4ccccc4)[C@@H]4[C@]5(OC(C)=O)CO[C@@H]5C[C@H](O)[C@@]4(C)C(=O)[C@H](OC(C)=O)C(=C2C)C3(C)C)[C@@H](NC(=O)c2ccccc2)c2ccccc2)O1 | 13.6% (inactive)
8 | CNCc1cccc2c1OCCOCCOCCNS(=O)(=O)c1ccc(cc1)-c1cnc(N)c(n1)C(=O)N2 | 11.8% (inactive)
9 | CC1(C)OB(O)c2cc(-c3nc4ccc5[nH]ncc5c4c4c3CCCC4)ccc21 | 44.1% (inactive)
10 | COc1ccc(/C=C2\COc3ccc(O)cc3C2=O)cc1 | 15.4% (inactive)
11 | CN1C(=O)/C(=C/c2ccc(C(=O)Nc3ncc(Cc4cccc(Cl)c4)s3)cc2)SC1=S | 46% (inactive)
